In PubChem BioAssay (EPA / NIEHS):
Inconclusive results are not listed. Calls of active or inactive are those of the source. Rule for the calls, unless noted: active = hit-call score of the fitted dose curve at least 0.9, where 1 is the maximum; inconclusive = response in the unintended direction; inactive = score below 0.9.

Biological target: human Constitutive Androstane Receptor (CAR), NR1I3 (gene 9970) (UniProt Q14994)
Assay: NVS_NR_hCAR_Agonist: NovaScreen (NVS) Nuclear Receptor Binding Assay for human Constitutive Androstane Receptor Agonism (CAR) (AID 2283328)
Method: NVS_NR_hCAR_Agonist is a biochemical, single-readout assay that uses extracted gene-proteins in a cell-free assay. Measurements were taken 1 hour after chemical dosing in a 384-well plate.NVS_NR_hCAR_Agonist is one of one assay component(s) measured or calculated from the NVS_NR_hCAR_Agonist assay. It is designed to make measurements of fluorescent resonance energy transfer, a form of binding reporter, as detected with fluorescent resonance energy transfer signals by Time-Resolved Fluorescence Resonance Energy Transfer (TR-FRET) technology.Data from the assay component NVS_NR_hCAR_Agonist was analyzed into 1 assay endpoint. This assay endpoint, NVS_NR_hCAR_Agonist, was analyzed in the positive analysis fitting direction relative to DMSO as the negative control and baseline of activity. Using a type of binding reporter, gain-of-signal activity can be used to understand changes in the binding as they relate to the gene NR1I3. Furthermore, this assay endpoint can be referred to as a primary readout, because the performed assay has only produced 1 assay endpoint. To generalize the intended target to other relatable targets, this assay endpoint is annotated to the nuclear receptor intended target family, where the subfamily is non-steroidal.
Binding assays used specific radioligands (tritiated, iodinated) with non-radioactive competitive displacement ligands in agonist or antagonist protocols (as indicated) and various reference compounds and inhibitors to titrate specific binding to receptors and transporters. Most enzyme assays (CYPs, kinases, phosphatases, proteases, HDACs) used recombinant protein and specific substrates (fluorescence mostly, some colorimetric and radioactive) and inhibitors, followed by a biochemical separation of substrate and product. All assays for the biochemical HTS were initially run in duplicate at a single concentration (10 uM for CYP450 assays and 25 uM for all others). […]

human Constitutive Androstane Receptor (CAR), NR1I3 (gene 9970), sequence (Q14994 whole entry, looked up): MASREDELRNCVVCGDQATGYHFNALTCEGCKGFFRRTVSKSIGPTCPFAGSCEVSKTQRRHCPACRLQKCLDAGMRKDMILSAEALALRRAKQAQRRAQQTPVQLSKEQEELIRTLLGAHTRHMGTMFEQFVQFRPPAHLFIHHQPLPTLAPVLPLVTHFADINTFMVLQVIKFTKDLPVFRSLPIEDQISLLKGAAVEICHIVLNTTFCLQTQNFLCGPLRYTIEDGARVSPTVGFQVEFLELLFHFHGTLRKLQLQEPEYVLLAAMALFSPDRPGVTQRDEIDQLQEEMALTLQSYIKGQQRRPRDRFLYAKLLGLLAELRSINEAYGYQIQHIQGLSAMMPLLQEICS

With `COc1cc(C(C)C)c2c(c1)S(=O)(=O)N(COc1cc(=O)n3cccc(OCCN4CCCCC4)c3n1)C2=O` as the compound, how does the outcome read?
Its outcome is “inactive”.

Which outcome does the source give for `Cc1nc(-c2ccccn2)ncc1C(=O)Nn1cc(C)c2cc(F)ccc21` here?
Its outcome is “inactive”.

For `OCCOCCOCCO`, which outcome is on record?
The outcome was “inactive”.

Biological target: human Peripheral-type Benzodiazepine Receptor (PBR), TSPO (gene 706) (UniProt P30536)
Assay: NVS_MP_hPBR: NovaScreen (NVS) Membrane Protein Assay for human Peripheral-type Benzodiazepine Receptor (PBR) (AID 2283331);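 note: hits reduce radioligand binding relative to DMSO baseline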
Procedure, shortened: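 Using human colon-derived membranes, this one-endpoint binding test reads radioligand loss by scintillation after 1 h. Screening started at 25 uM in duplicate, with positive and negative controls on every plate, and actives moved to dose series.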

human Peripheral-type Benzodiazepine Receptor (PBR), TSPO (gene 706), sequence (P30536 whole entry, looked up): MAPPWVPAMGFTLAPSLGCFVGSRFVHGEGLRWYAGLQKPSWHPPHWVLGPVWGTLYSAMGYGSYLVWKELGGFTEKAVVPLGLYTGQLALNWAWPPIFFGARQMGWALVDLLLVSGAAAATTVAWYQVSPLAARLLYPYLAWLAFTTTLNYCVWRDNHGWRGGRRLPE

For `c1ccc2cc3ccccc3cc2c1`, which outcome is on record?
Its outcome is “inactive”.

With `CCN(CC)C(=S)SSC(=S)N(CC)CC` as the compound, how does the AC50 read?
The AC50 was 3.21 µM (active).

For `CC(C)C(=O)Nc1ccc([N+](=O)[O-])c(C(F)(F)F)c1`, which outcome is on record?
Its outcome is “inactive”.

With `C[C@@H](Oc1ccc(CNC(=O)c2cccnc2Oc2ccc3c(c2)OCO3)c(F)c1)C(=O)O` as the compound, how does the AC50 read?
The AC50 was 20.8 µM (active).

Biological target: Voltage-gated inwardly rectifying potassium channel KCNH2 (Homo sapiens) (UniProt Q12809)
Assay: NVS_IC_hKhERGCh: NovaScreen (NVS) Ion Channel Assay for human Potassium Channel ERG (KhERGCh) (AID 2283333)
Procedure, shortened: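 Membranes from CHO cells expressing human ERG; displacement of radioligand measured by filtration and scintillation after 0.75 h. Single-concentration duplicate screen at 25 uM, then concentration-response for actives; DMSO baseline.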

Voltage-gated inwardly rectifying potassium channel KCNH2 (Homo sapiens), sequence (Q12809 whole entry, looked up): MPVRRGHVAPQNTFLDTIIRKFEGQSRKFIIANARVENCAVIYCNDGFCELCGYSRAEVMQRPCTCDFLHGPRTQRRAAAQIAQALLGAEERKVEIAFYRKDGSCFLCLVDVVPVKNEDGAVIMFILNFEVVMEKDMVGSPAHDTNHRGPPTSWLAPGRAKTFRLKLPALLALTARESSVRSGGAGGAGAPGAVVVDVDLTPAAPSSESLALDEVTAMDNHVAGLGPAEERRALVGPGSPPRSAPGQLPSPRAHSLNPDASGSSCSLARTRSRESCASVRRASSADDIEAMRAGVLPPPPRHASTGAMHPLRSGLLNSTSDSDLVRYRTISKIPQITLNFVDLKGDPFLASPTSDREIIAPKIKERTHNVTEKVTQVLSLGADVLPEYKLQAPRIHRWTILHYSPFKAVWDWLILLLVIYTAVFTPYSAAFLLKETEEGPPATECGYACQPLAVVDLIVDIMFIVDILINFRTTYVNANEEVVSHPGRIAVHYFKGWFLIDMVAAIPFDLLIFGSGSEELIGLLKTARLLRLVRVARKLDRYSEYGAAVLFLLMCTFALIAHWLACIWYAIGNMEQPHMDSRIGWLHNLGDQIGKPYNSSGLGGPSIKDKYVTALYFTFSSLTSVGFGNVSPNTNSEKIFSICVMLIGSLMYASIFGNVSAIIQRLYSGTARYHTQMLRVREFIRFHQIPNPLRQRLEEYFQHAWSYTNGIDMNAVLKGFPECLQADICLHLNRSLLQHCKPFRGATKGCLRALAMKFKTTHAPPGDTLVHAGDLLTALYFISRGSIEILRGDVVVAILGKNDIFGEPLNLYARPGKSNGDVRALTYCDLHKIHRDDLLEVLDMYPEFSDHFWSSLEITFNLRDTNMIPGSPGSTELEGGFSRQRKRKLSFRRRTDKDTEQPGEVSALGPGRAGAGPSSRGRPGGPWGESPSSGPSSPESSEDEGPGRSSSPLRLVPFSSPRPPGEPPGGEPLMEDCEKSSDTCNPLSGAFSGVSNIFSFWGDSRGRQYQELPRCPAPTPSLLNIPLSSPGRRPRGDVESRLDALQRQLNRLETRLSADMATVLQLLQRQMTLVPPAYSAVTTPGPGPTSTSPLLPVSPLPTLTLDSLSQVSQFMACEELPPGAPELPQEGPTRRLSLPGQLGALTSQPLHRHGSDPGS

Which outcome does the source give for `c1ccc(C(O[C@@H]2CCCN(CCc3ccc4c(c3)OCO4)C2)c2ccccc2)cc1` here?
The outcome was “inactive”.

With `OC[C@H]1O[C@@](CO)(O[C@H]2O[C@H](CO)[C@@H](O)[C@H](O)[C@H]2O)[C@@H](O)[C@@H]1O` as the compound, how does the outcome read?
Its outcome is “inactive”.

Which AC50 does the source give for `O=S(=O)(O)c1ccc(N=Nc2c(O)ccc3cc(S(=O)(=O)O)ccc23)cc1` here?
The AC50 was 12.3 µM (active).

With `CCCCN1C(=O)[C@@H]([C@H](O)C2CCCCC2)NC(=O)C12CCN(Cc1ccc(Oc3ccc(C(=O)O)cc3)cc1)CC2` as the compound, how does the outcome read?
The outcome was “inactive”.

Biological target: Glutamate receptor ionotropic, kainate 1 (Rattus norvegicus) (UniProt P22756)
Assay: NVS_IC_rKAR: NovaScreen (NVS) Ion Channel Assay for rat Kainic Acid Receptors (KAR) (AID 2283334; active = hit-call score of the fitted dose curve at least 0.9, where 1 is the maximum; inactive = score below 0.9)
Procedure, shortened: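 Rat forebrain membrane preparation incubated 1 h with radioligand and test chemical; bound signal read by filtration and scintillation. Single-concentration screen at 25 uM, then concentration series to 50 uM maximum.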

Glutamate receptor ionotropic, kainate 1 (Rattus norvegicus), sequence (P22756 whole entry, looked up): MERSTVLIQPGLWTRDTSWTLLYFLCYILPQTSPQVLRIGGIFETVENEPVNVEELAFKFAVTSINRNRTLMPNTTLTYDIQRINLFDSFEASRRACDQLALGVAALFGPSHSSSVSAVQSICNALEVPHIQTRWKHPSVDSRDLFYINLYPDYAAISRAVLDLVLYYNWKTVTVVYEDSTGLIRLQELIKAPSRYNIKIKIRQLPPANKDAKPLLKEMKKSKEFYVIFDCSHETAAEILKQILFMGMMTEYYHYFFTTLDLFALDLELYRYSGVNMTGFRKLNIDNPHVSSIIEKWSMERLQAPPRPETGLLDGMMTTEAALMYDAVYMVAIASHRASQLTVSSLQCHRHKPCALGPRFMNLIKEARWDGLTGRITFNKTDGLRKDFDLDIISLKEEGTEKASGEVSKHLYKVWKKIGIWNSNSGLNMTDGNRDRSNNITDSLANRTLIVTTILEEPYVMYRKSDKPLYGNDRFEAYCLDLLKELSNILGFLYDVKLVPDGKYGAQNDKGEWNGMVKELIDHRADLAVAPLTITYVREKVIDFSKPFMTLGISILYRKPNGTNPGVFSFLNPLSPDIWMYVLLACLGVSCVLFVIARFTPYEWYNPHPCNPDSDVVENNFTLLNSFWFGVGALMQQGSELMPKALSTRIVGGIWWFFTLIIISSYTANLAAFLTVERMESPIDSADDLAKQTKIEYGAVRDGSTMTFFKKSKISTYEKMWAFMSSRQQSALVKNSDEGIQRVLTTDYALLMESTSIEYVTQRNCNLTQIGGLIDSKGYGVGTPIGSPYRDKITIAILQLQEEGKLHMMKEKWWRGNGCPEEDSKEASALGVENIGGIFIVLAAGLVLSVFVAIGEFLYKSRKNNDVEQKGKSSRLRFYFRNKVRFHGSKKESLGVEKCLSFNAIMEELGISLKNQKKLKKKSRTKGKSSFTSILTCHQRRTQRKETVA

For `OC[C@H]1O[C@@](CO)(O[C@H]2O[C@H](CO)[C@@H](O)[C@H](O)[C@H]2O)[C@@H](O)[C@@H]1O`, which outcome is on record?
Its outcome is “inactive”.

Which outcome does the source give for `O=C(O)c1cccc(C[C@@H]2COc3ccc(OCc4nc5cc(F)ccc5s4)cc3[C@@H]2O)c1` here?
Its outcome is “inactive”.

For `O=S(=O)(O)c1ccc(N=Nc2c(O)ccc3cc(S(=O)(=O)O)ccc23)cc1`, which outcome is on record?
Its outcome is “inactive”.

For `COc1cc2c(c(OC)c1OC)-c1ccc(OC)c(=O)cc1[C@@H](NC(C)=O)CC2`, which outcome is on record?
The outcome was “inactive”.

Which outcome does the source give for `C=CCc1cc(S(=O)(=O)c2ccc(O)c(CC=C)c2)ccc1O` here?
The outcome was “inactive”.

Biological target: rat Peripheral-type Benzodiazepine Receptor (PBR), Tspo (gene 24230) (UniProt P16257)
Assay: NVS_MP_rPBR: NovaScreen (NVS) Membrane Protein Assay for rat Peripheral-type Benzodiazepine Receptor (PBR) (AID 2283335)
Procedure, shortened: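 Competitive displacement of specific radioligand from rat kidney membrane PBR, read by filtration and scintillation after 1 h. Compounds first tested at 25 uM in duplicate, then in concentration series; signal loss relative to DMSO.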

rat Peripheral-type Benzodiazepine Receptor (PBR), Tspo (gene 24230), sequence (P16257 whole entry, looked up): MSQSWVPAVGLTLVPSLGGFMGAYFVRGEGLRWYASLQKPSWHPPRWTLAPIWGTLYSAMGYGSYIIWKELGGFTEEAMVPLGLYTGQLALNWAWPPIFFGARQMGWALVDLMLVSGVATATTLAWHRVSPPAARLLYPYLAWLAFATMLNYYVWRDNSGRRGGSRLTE

For `c1ccc(C(O[C@@H]2CCCN(CCc3ccc4c(c3)OCO4)C2)c2ccccc2)cc1`, which outcome is on record?
The outcome was “inactive”.

For `CCN(CC)C(=S)SSC(=S)N(CC)CC`, which AC50 is on record?
Its AC50 is 0.31 µM (active).

For `CC(C)C(=O)Nc1ccc([N+](=O)[O-])c(C(F)(F)F)c1`, which AC50 is on record?
The AC50 was 4.95 µM (active).

Biological target: Small conductance calcium-activated potassium channel protein 1 (Rattus norvegicus) (UniProt P70606)
Assay: NVS_IC_rKCaCh: NovaScreen (NVS) Ion Channel Assay for rat Potassium Channel, Ca2+ Act., VI (KCaCh) (AID 2283336)
Method: NVS_IC_rKCaCh is a biochemical, single-readout assay that uses extracted gene-proteins from Rat forebrain membranes in a tissue-based cell-free assay. Measurements were taken 1 hour after chemical dosing in a 96-well plate.NVS_IC_rKCaCh is one of one assay component(s) measured or calculated from the NVS_IC_rKCaCh assay. It is designed to make measurements of radioligand binding, a form of binding reporter, as detected with scintillation counting signals by Filter-based radiodetection technology.Data from the assay component NVS_IC_rKCaCh was analyzed into 1 assay endpoint. This assay endpoint, NVS_IC_rKCaCh, was analyzed in the positive analysis fitting direction relative to DMSO as the negative control and baseline of activity. Using a type of binding reporter, loss-of-signal activity can be used to understand changes in the binding as they relate to the gene Kcnn1. Furthermore, this assay endpoint can be referred to as a primary readout, because the performed assay has only produced 1 assay endpoint. To generalize the intended target to other relatable targets, this assay endpoint is annotated to the ion channel intended target family, where the subfamily is potassium channel.
Binding assays used specific radioligands (tritiated, iodinated) with non-radioactive competitive displacement ligands in agonist or antagonist protocols (as indicated) and various reference compounds and inhibitors to titrate specific binding to receptors and transporters. Most enzyme assays (CYPs, kinases, phosphatases, proteases, HDACs) used recombinant protein and specific substrates (fluorescence mostly, some colorimetric and radioactive) and inhibitors, followed by a biochemical separation of substrate and product. All assays for the biochemical HTS were initially run in duplicate at a single concentration (10 uM for CYP450 assays and 25 uM for all others). […] Each assay was run with positive and negative controls, and concurrent controls on every plate. […]

Small conductance calcium-activated potassium channel protein 1 (Rattus norvegicus), sequence (P70606 whole entry, looked up): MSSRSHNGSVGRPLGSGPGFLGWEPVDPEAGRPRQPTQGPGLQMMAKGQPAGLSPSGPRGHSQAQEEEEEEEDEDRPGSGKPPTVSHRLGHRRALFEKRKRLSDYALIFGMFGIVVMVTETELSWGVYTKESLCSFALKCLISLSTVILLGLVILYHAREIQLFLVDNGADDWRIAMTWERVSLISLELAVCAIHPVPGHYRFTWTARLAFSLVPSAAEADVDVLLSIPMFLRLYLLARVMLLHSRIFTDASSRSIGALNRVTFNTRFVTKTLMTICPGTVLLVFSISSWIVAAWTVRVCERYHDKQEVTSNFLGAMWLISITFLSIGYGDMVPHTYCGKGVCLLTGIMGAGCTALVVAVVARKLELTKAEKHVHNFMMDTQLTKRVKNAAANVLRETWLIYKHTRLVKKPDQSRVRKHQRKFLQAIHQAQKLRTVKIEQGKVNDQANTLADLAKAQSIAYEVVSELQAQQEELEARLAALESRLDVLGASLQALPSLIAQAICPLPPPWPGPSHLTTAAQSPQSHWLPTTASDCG

Which outcome does the source give for `OCc1ccccc1` here?
The outcome was “inactive”.

Which outcome does the source give for `CC1(C)C(=O)N(Cl)C(=O)N1Cl` here?
The outcome was “inactive”.

With `Cc1nc(-c2ccccn2)ncc1C(=O)Nn1cc(C)c2cc(F)ccc21` as the compound, how does the outcome read?
The outcome was “inactive”.

System: not listed separately
Assay: NVS_IC_rCaBTZCHL: NovaScreen (NVS) Ion Channel Assay for Calcium Channel, Type L, Benzothiazepine Site (CaBTZCHL) (AID 2283337)
Procedure, shortened: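 Rat cortical membrane preparation incubated 1.5 h with compound and benzothiazepine-site radioligand; loss of filter-bound counts versus DMSO marks displacement. Initial duplicate testing at 25 uM, actives followed up in concentration series.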

With `Cc1nccn1-c1ccc(Sc2cccc(C3(C(N)=O)CCOCC3)c2)cc1` as the compound, how does the outcome read?
The outcome was “inactive”.

With `CCn1nc(C)c2c1C(=O)NCC(c1ccc(O)cc1)=N2` as the compound, how does the outcome read?
The outcome was “inactive”.

Which AC50 does the source give for `c1ccc(C(O[C@@H]2CCCN(CCc3ccc4c(c3)OCO4)C2)c2ccccc2)cc1` here?
Its AC50 is 0.428 µM (active).

Which AC50 does the source give for `COc1cc(C(C)C)c2c(c1)S(=O)(=O)N(COc1cc(=O)n3cccc(OCCN4CCCCC4)c3n1)C2=O` here?
The AC50 was 3.14 µM (active).

For `CCCCCCCCN(C)C`, which outcome is on record?
The outcome was “inactive”.

For `C=CCc1cc(S(=O)(=O)c2ccc(O)c(CC=C)c2)ccc1O`, which outcome is on record?
The outcome was “inactive”.

With `CC(C)C(=O)Nc1ccc([N+](=O)[O-])c(C(F)(F)F)c1` as the compound, how does the outcome read?
The outcome was “inactive”.
